# IL-1B inflam inh – qHTS for Inhibitors of Inflammasome Signaling: IL-1-beta AlphaLISA Primary Screen | THP-1 LPS/ATP IL-1B secretion, AlphaLISA, 16 h; active compounds read low | activity change, % at 57.5 µM | 4.7% of 360,000 active; in the data active = activity change below about -50%; inconclusive = mostly about -30% to -49%
#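 Secreted IL-1B measured by AlphaLISA bead assay after 16 h compound exposure of THP-1 cells; compounds (final up to 57.5 uM) added 1 h before LPS (250 ng/mL) and ATP (1.25 mM) stimulation; lower signal means less secretion.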
# ALOX12 inh – Primary qHTS assay for inhibitors of human arachidonate 12S-lipoxygenase (ALOX12): Round 2; Polyunsaturated fatty acid lipoxygenase ALOX12 (Homo sapiens), P18054; purified 12hLO, xylenol orange hydroperoxide absorbance; Potency, µM (top dose mostly 108 µM), without a hit: at the highest dose activity change, negative = inhibition, most hits filed as inhibitors; 1.1% of 580,000 active; AID 1671190, 2021; note: potency is the fitted concentration of half-maximal effect
# Target sequence (P18054 whole entry, looked up): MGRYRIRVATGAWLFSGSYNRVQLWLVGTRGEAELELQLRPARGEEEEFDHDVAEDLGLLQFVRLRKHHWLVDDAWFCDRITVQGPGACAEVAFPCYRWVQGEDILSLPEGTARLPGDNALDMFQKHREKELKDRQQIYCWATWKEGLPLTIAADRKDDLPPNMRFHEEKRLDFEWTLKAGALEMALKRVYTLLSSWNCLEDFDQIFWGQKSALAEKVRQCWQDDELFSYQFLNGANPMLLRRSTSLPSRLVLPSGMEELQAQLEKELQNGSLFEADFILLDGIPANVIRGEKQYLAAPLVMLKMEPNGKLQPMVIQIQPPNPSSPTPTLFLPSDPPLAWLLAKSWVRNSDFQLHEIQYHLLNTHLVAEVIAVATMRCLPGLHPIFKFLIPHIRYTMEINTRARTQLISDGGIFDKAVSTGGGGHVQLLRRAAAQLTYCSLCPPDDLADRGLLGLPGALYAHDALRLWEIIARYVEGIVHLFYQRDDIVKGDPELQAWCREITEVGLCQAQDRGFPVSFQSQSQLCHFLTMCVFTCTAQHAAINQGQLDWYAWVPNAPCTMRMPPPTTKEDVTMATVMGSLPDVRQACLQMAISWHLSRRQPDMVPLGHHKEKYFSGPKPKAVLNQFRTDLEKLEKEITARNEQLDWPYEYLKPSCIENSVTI
#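 Purified human 12hLO at 150 nM in 25 mM Hepes, 0.01% Triton X-100, pH 7.0, preincubated 15 min at room temperature with compound. Reaction started with 40 uM arachidonic acid, 30 min at room temperature. Hydroperoxide measured by Fe-xylenol orange, 573/405 nm absorbance ratio.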
# DT40 TDP1 no CPT – qHTS for Inhibitors of human tyrosyl-DNA phosphodiesterase 1 (TDP1): qHTS in cells in absence of CPT; AID 686978, 2013; DT40 Tdp1-/- hTDP1 cells, no CPT, ATP luminescence, 48 h; Potency, µM (highest dose often 46.2 µM), for inactives: at the top dose activity change, negative = growth inhibition, hits mostly inhibitors; 15% of 420,000 active; note: potency is the fitted concentration of half-maximal effect; nearly all actives have a fitted effect of over 55% in size
#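 Compound effects on proliferation are scored in DT40 Tdp1-/-;hTDP1 cells in the absence of CPT. ATP levels (CellTiter-Glo luminescence) are recorded after a ≥48 hr, 37 °C incubation.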
# HT1080-NT tox – qHTS for induction of synthetic lethality in tumor cells producing 2HG: qHTS for the HT-1080-NT fibrosarcoma cell line; HT-1080-NT fibrosarcoma viability, CellTiter-Glo ATP luminescence, 48 h; Potency, µM (doses to about 46.1 µM), for inactives: at the top dose activity, negative = less viability, actives largely listed as cytotoxic; 1.6% of 360,000 active;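 note: NT is the 2HG producing partner of a matched IDH1 knockdown line; potency is the fitted concentration of half-maximal effect; 0% = DMSO-treated cells and -100% = media-only wells without cells; nearly all actives have a fitted effect of over 55% in size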
#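 Toxicity toward the 2HG-producing NT line was scored as %Activity, normalised to DMSO and no-cell wells, from CellTiter-Glo luminescence after 48 hours' treatment.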
# HT1080 IDH1KD tx – qHTS for induction of synthetic lethality in tumor cells producing 2HG: qHTS for the HT-1080-IDH1KD cell line; HT-1080 IDH1 knockdown viability, ATP luminescence, 48 h; AID 686971, 2013; Potency, µM (top dose mostly 46.1 µM), inactives show at the top dose activity, negative = toxicity, actives largely listed as cytotoxic; 2% of 360,000 active;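 note: potency is the fitted concentration of half-maximal effect; 0% = DMSO wells and -100% = cell-free medium wells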
#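 Using the IDH1-knockdown HT-1080 line run in the same batch and compound series as the NT line, viability after 48 h at 37 °C was determined by CellTiter-Glo luminescence and expressed as % activity.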
# TDP1 cell CPT – qHTS for Inhibitors of human tyrosyl-DNA phosphodiesterase 1 (TDP1): qHTS in cells in presence of CPT | chicken DT40 Tdp1-/-;hTDP1 cells + 20 nM CPT, ATP luminescence, 48 h | Potency, µM (highest dose often 46.2 µM), inactives show top-dose activity change, negative = growth inhibition, usual class: inhibitors | 12% of 420,000 active; note: potency is the fitted concentration of half-maximal effect; nearly all actives have a fitted effect of over 55% in size
#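 Chicken DT40 Tdp1-/- cells stably complemented with human TDP1 were seeded at 400 cells/well in medium containing 20 nM camptothecin, exposed to pin-transferred compounds, and grown at 37 °C for at least 48 hr. Viability was read as ATP luminescence.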
# * marks the source's active call; other numbers are inactive results; ? = inconclusive; nt = no result shown; [ ] = dose if it differs, or a comment. Many of the other results were omitted from the sample, so hits are more common in it than they were. Unless noted, calls come from the whole dose curve; as a rule, active = well fitted curve in the direction sought with a large enough effect; inconclusive = small, poorly fitted or top-dose-only effect, or another doubt; inactive = no such curve, though single readings can be large; an effect the other way counts as inactive or inconclusive. Unless noted, % is set by controls: 0 for no effect and ±100 for the full control effect.
SMILES,IL-1B inflam inh,ALOX12 inh,DT40 TDP1 no CPT,HT1080-NT tox,HT1080 IDH1KD tx,TDP1 cell CPT
CCn1nnc2c(N3CCOCC3)nc(-c3ccc(NC(=O)Nc4ccc(C(=O)N5CCN(C)CC5)cc4)cc3)nc21,nt,-16%[57.4 µM],nt,nt,nt,nt
Cc1cccc2cc(CN(Cc3ccccc3)C(=O)c3cccc(F)c3)c(Cl)nc12,-8,-5%,?,-26%,-2%,29µM*
CCOC(=O)C1C(=O)NC(SCC(=O)Nc2nccs2)=C(C#N)C1c1ccccc1OCC (stereo not drawn),-6,nt,13µM*,11%,1%,?
O=C(/C=C/c1ccccc1)NC(=S)Nc1ccccc1,-61*,?,?,-6%,1%,-21%
Cc1ccc(OCCN2CCC2(C)C(=O)NCc2ccc(C(F)(F)F)cc2)cc1 (stereo not drawn),-19,?,21µM*,?,?,?
COc1cccc(OC)c1C(=O)C1CC(=O)Nc2c1c(C)nn2-c1cc(C)cc(C)c1 (stereo not drawn),nt,8%,nt,nt,nt,nt
CCOC(=O)C1=c2s/c(=C\c3cccnc3)c(=O)n2C(N)=C(C(=O)OC)C1c1cccnc1 (stereo not drawn),11,-2%,15µM*,1%,9%,23µM*
CC(C)(C)c1ccc(OCCn2nc(C(=O)O)c3ccccc3c2=O)cc1,5,17%,21µM*,-5%,-14%,16µM*
COc1ccc(Cl)cc1NC(=O)CSCc1ccc(Br)cc1,nt,-7%,nt,nt,nt,nt
CN1CCN(c2nc(-c3ccc(C(C)(C)C)cc3)nc3ccccc23)CC1,-16,32µM*,21µM*,-15%,-15%,?
CCCc1nc2ccc(NC(C)=O)cc2c(=O)n1Cc1ccc(Cl)cc1,?,-23%,23µM*,-10%,-6%,?
O=C(Nc1ccc(-c2nc3ccccc3o2)cc1)c1cc(-n2cnnc2)ccc1Cl,?,0%,?,-13%,-2%,18µM*
O=C(CSc1nnnn1-c1cccc2c1CCCC2)N1CCOCC1,20,-6%,-27%,0%,0%,-13%
CC(C)C(=O)N1c2nc(C(C)C)nn2C2(CCCCC2)[C@@H]2CCCC[C@@H]21,nt,-20%,4.6µM*,nt,nt,6.5µM*
COc1ccc(CNC(=O)Cc2csc3nc(-c4ccc(C)cc4)cn23)cc1,nt,-12%,-22%,nt,nt,-24%
CC(C)NC(=O)C1(C)CCN1C(=O)C1(c2ccccc2)CC1 (stereo not drawn),26,10%,-24%,27%,10%,?
CCOc1ccccc1C(=O)NCc1nnc2ccc(-c3ccc(C)cc3)nn12,nt,11%,nt,nt,nt,nt
CC(C)(C)n1ccc(C(=O)N2CCC3(CCCN(C4CCCC4)C3=O)C2)c1 (stereo not drawn),nt,-1%,nt,nt,nt,nt
CCCc1nc2ccc(NC(=O)c3cccs3)cc2c(=O)n1Cc1ccccc1Cl,-14,-5%,16µM*,8%,17%,?
CCOC(=O)c1ccc(N2C(=O)CC(Sc3nc(C)cc(C)n3)C2=O)cc1 (stereo not drawn),9,0%,?,11%,5%,-27%
CCn1ncc(N2CCC(NC(=O)Cc3ccccc3F)CC2)cc1=O,nt,13%,nt,nt,nt,nt
COCCCNCc1ccc(SC)cc1,nt,3%,nt,nt,nt,nt
O=C1C=C(c2ccc3[nH]ccc3c2)C[C@@H](c2ccc(F)cc2)C1,-6,?,?,-3%,-18%,12µM*
S=C1NC[C@H](CC2CCCCC2)N1CCc1cccc2ccccc12,21,25µM*,?,-2%,-1%,?
Cc1ccc(OCc2nnc(SCC(=O)c3ccccc3)n2Cc2ccco2)cc1,-9,0%,18µM*,-23%,-22%,23µM*
SMILES,IL-1B inflam inh,ALOX12 inh,DT40 TDP1 no CPT,HT1080-NT tox,HT1080 IDH1KD tx,TDP1 cell CPT
Cc1ccc2c3cc(-c4ccccc4)cn3ccn12,nt,0.79µM*,nt,nt,nt,nt
COc1ccc(CNCc2ccc(F)cc2)c(OC)c1,-26,-5%,?,1%,1%,-2%
COC(=O)c1ccc2nc(-c3cccc(Cl)c3)c(Cc3ccccc3)n2c1,29,0%,10µM*,5%,-15%,21µM*
CN1CCOc2c(C(=O)NCC[S+](C)(=O)[O-])cc(-c3ccccc3)cc21,nt,18%[176 µM],nt,nt,nt,nt
COc1ccccc1NC(=O)c1cc2c(=O)n(Cc3cccs3)ccc2nc1C,nt,-16%,23µM*,nt,nt,?
O=C(CN1CCN(c2ncccn2)CC1)NCCc1nc(-c2cccnc2)no1,nt,-9%,nt,nt,nt,nt
NC1=NC[C@H](Cc2ccccc2)N1CC1CCCCC1,-13,-23%,12µM*,-6%,0%,10µM*
COc1ccccc1NC(=O)CN1CCN(CC(=O)Nc2ccc(Cl)c(C(F)(F)F)c2)CC1,-80*,0%,13µM*,?,23µM*,15µM*
Cc1cc(C)cc(NC(=O)c2ccc3c(c2)CCN3S(C)(=O)=O)c1,-18,0%,2%,-4%,-2%,3%
CCOCCn1c(=O)[nH]c2cc(C(=O)NCC(=O)N(C)C)ccc21,nt,34%,nt,nt,nt,nt
CCc1c(C(=O)Nc2ccc(S(=O)(=O)N3CCOCC3)cc2)csc1C,16,-4%,18µM*,-26%,-28%,23µM*
O=C1CC(c2nc(-c3ccc(Cl)cc3)no2)CN1c1ccc2c(c1)OCCO2 (stereo not drawn),nt,-30%,-27%,nt,nt,-28%
Cc1cc(OCn2ccc(C(=O)NN3CCOCC3)n2)ccc1Cl,nt,24%,nt,nt,nt,nt
CCC(=O)N1CCCc2cc(S(=O)(=O)N3CCC(C(=O)NC4CCCCC4)CC3)ccc21,nt,-14%,-20%,nt,nt,-3%
Cc1ccc(NC(=O)c2ccc3c(c2)CCN3S(C)(=O)=O)cc1,-19,7%,-12%,0%,5%,?
COc1ccc(Nc2nc(-c3c[nH]c4ccccc34)cs2)cc1,-78*,?,-23%,4%,14%,-12%

# Screening results (PubChem BioAssay)
